Vaccinia Venus = vaccinia inhibition (Venus reporter) | Vaccinia virus Venus reporter expression, fluorescence | Potency, µM (doses to about 36.5 µM), inactives show at the top dose activity change, negative = inhibition, most hits filed as inhibitors | hit rate 0.46% among 330,000 | AID 720580; calls by dose curve; tested in A549 cells; note: potency is the fitted concentration of half-maximal effect; nearly all actives have a fitted effect of over 30% in size
HCV inhibitor = blocks hepatitis C virus; Huh7.5.1 HCVcc-Cre infection, luciferase reporter, 44 h; Potency, µM (top dose mostly 41.8 µM), without a hit: top-dose activity change, negative = inhibition, usual class: inhibitors; hit rate 3.4% among 340,000; note: potency is the fitted concentration of half-maximal effect
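Infectious HCV cell culture screen: compound-treated cells (1,000/well, pre-plated 4 h) are infected with HCVcc-Cre at roughly 0.5 moi and grown 44 h. Infection is quantified by luciferase signal after 15 min substrate incubation at room temperature.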
FMDV inh = antivirals against foot and mouth disease virus. FMDV antiviral cell-based qHTS. hit rate 1.2% among 410,000. Potency, µM (series often up to 57.9 µM), without a hit: at the top dose activity change, negative = inhibition, actives largely listed as inhibitors; calls by dose curve; tested in HEK293T cells; note: read-out not given here; potency is the fitted concentration of half-maximal effect; nearly all actives have a fitted effect of over 45% in size
HCMV inh = blocks human cytomegalovirus replication. HFF cells, HCMV-luciferase reporter, 72 h; active compounds read low. activity change, negative = inhibition, % at 57.5 µM. hit rate 4.5% among 410,000. AID 1259415; in the data active = activity change below about -60%; inconclusive = no clear call, values can overlap the other calls; inactive = above about -39%
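HFF cells seeded 16 h at 37C, treated with compounds, infected with luciferase-reporter HCMV at MOI 1 PFU/cell; luciferase read at 72 h post infection, normalized to buffer-only and Salinomycin controls.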
FBPA Giardia inh = blocks Giardia fructose-bisphosphate aldolase activity; A8B2U2; purified Giardia FBPA; Potency, µM (doses to about 59.6 µM), for inactives: at the top dose activity, negative = inhibition, hits mostly inhibitors; hit rate 0.71% among 290,000; AID 2451; note: potency is the fitted concentration of half-maximal effect; nearly all actives have a fitted effect of over 55% in size
Target sequence (A8B2U2 whole entry, looked up): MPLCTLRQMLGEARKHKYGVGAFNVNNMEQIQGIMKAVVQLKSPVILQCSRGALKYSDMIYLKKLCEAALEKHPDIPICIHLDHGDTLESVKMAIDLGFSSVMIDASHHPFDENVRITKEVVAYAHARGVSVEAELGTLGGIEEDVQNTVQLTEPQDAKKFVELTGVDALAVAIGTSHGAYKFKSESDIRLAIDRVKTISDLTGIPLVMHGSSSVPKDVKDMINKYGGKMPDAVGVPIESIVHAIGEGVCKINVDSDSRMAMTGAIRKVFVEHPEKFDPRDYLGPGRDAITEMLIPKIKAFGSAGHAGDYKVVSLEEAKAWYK
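40 nM FBPA preincubated 10 min at RT with compound (up to 57.5 uM final), then substrate plus GAPDH/TPI/NAD/arsenate coupling and diaphorase/resazurin added. Fluorescence read after 20 min at RT, 525/598 nm.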
Vaccinia mCherry = inhibitors of vaccinia virus infection (mCherry reporter signal); hit rate 0.63% among 310,000; Vaccinia virus mCherry reporter infection, fluorescence; Potency, µM (doses to about 36.5 µM), for the others: top-dose activity change, negative = inhibition, usual class: inhibitors; calls by dose curve; tested in A549 cells; note: potency is the fitted concentration of half-maximal effect; nearly all actives have a fitted effect of over 35% in size
* marks the source's active call; other numbers are inactive results; i = inactive; ? = inconclusive; nt = no result shown; [ ] = remark or other dose. In the library only some 7.5% were active in any assay of this set; here they are far more common. Unless noted, calls come from the whole dose curve; as a rule, active = well fitted curve in the direction sought with a large enough effect; inconclusive = small, poorly fitted or top-dose-only effect, or another doubt; inactive = no such curve, though single readings can be large; an effect the other way counts as inactive or inconclusive. % is set by controls: 0 for no effect and ±100 for the full control effect.

SMILES	Vaccinia Venus	HCV inhibitor	FMDV inh	HCMV inh	FBPA Giardia inh	Vaccinia mCherry
O=C(Nc1cc(S(=O)(=O)N2CCOCC2)ccc1Cl)c1cc([N+](=O)[O-])ccc1Cl	-7%	-20%	?	nt	nt	-27%
COc1c(CC(=O)c2cc3c(cc2O)OC(C)(C)C(O)C3)ccc2c1C=CC(C)(C)O2 (stereo not given)	-9%	nt	0%	nt	-11%	i
COc1ccc(S(=O)(=O)NC(=O)C2(C)CCN2C(=O)c2ccc(C(F)(F)F)nc2C)cc1 (stereo not given)	-3%	nt	-9%	10	nt	49%
N#Cc1ccccc1COc1ccc(/C=C/C(=O)O)cc1	0%	13%	0%	-71*	21%	i
Nc1c2c(nc3ccc(Br)cc13)N(Cc1ccccc1)CC2	?	10µM*	-10%	-32	0%	?
CC1(C(=O)NS(=O)(=O)c2cccc(C#N)c2)CCN1C(=O)Cc1ccc(Cl)cc1Cl (stereo not given)	-7%	nt	-26%	-22	nt	11%
CCOC(=O)[C@]12Cc3c(cc(OC)c(OC)c3OC)[C@H]1N(CCC(=O)OC)C(=O)c1cc(OC)ccc12	-26%	nt	28µM*	-105*	nt	-19%
O=C(NC1CC1)c1cccc(NC(=O)C2CC2)c1	4%	5%	-19%	-81*	nt	i
O=C(c1n[nH]c(=O)c2ccccc12)N1CCN(c2ccc(F)cc2)CC1	-13%	-2%	?	-102*	-3%	-14%
O=C(Cc1cccc(F)c1)NO	-12%	nt	nt	nt	nt	-10%
Clc1ccc(-n2cccc2CN2CCOc3ccc(CN4CCOCC4)cc3C2)nc1	-14%	nt	-6%	nt	nt	i
COc1ccc(/C=C2\SC(=S)N(CCC(=O)Nc3cccc(O)c3)C2=O)cc1OC	1%	-23%	6%	-24	11%	i
CCc1nc2ccccc2c(C(=O)OCC(=O)N(CCOC)c2c(N)n(Cc3ccccc3)c(=O)[nH]c2=O)c1C	-19%	14µM*	-25%	?	nt	-21%
CCCCCNC(=O)c1cc(S(=O)(=O)N2CCCCC2)ccc1F	nt	-1%	1%	-105*	-3%	nt
O=C1CN(C(=O)COc2ccc(Cl)c(Cl)c2)c2ccccc2N1	-16%	-2%	-12%	-66*	nt	i
O=C(Nc1ccc(Cc2ccncc2)cc1)C1CCC(N2C(=O)C3C4C=CC(C4)C3C2=O)CC1 (stereo not given)	38%	8.9µM*	nt	-80*	4%	?
CCCCn1c(N)c(N(CC)C(=O)c2ccncc2)c(=O)[nH]c1=O	nt	-26%	-19%	8	nt	nt
Cc1ncc2c(c1CNS(=O)(=O)N(C)C)CCN(C(=O)/C=C/c1ccccc1Cl)C2	-13%	nt	-3%	nt	nt	-20%
COC(=O)c1nn(-c2ccc3c(c2)CCN3C(C)=O)cc1O	nt	-6%	8.9µM*	?	nt	nt
COC(=O)/C(=C1/Oc2ccc(C(C)(C)C)cc2S1)C(F)(F)F	nt	6%	44%	?	0%	nt
C#Cc1ccc(-n2nc3ccccc3c2OC)cc1	nt	nt	nt	25	nt	nt
COc1cc(Nc2cc3c(cn2)cc(-c2cccnc2)n3C)cc(C(F)(F)F)c1	nt	nt	nt	0	nt	nt
Cc1ccc(-c2n[nH]c(=S)c3ccccc23)cc1S(=O)(=O)NCC1CCCO1 (stereo not given)	6%	?	-8%	-63*	15%	-12%
COc1ccc2c(c1)CCc1cnc(N)nc1-2	-12%	?	29%	-68*	-21%	-15%
CSc1ncc2c(n1)-c1ccccc1N(Cc1ccccc1)S2(=O)=O	-15%	nt	-26%	9	nt	-17%
SMILES	Vaccinia Venus	HCV inhibitor	FMDV inh	HCMV inh	FBPA Giardia inh	Vaccinia mCherry
CCCCCn1c2c(c(=N)c3ccccc31)CCC2	3%[7.34 µM]	?	0%	-96*	2%	i[7.34 µM]
C/C(CC1CC(C)OC1=O)=N\NC(N)=S (stereo not given)	nt	4%	7%	23	?	nt
COc1ccc(-c2nc(SCC(=O)NC(C)CCc3ccccc3)n[nH]2)cc1 (stereo not given)	?	nt	?	-89*	nt	-17%
Cc1cc(C2=NNC(=NC3CC3)SC2)c(C)n1-c1ccccc1	-19%	?	0.1µM*	-77*	1%	-5%
CCN(CC(=O)Nc1ccc2c(c1)OCO2)Cc1nc2ccccc2c(=O)[nH]1	-14%	-14%	10%	-100*	-29%	-12%
CCOc1cc(CNCc2ccccc2)ccc1OCc1ccc(Cl)cc1	?	22µM*	?	-85*	1%	?
COc1ccc(C(=O)C=Cc2ccc(OCc3ccccc3)c(OC)c2)cc1OC	11µM*	nt	?	-8	nt	?
Cc1ccc(C)c(CN2C(=O)c3ccccc3S(=O)(=O)c3ccc(C(=O)N(C)C4CCCCC4)cc32)c1	-14%	nt	20%	-76*	nt	-19%
CC1(C)CC(=O)C(C=NCCN2CCN(CCc3ccccc3)CC2)=C(O)C1	-9%	11µM*	-16%	31	2%	-1%
COc1cc(C(C)=O)ccc1OCC(=O)Nc1ccccc1N1CCCCC1	?	?	?	-37	nt	?
CNc1nc2cnc(Nc3cccc(F)c3)cc2n1-c1cccc(C(F)(F)F)c1	nt	nt	nt	-30	nt	nt
COc1cc(OC)cc(C(=O)NNC(=O)c2ccccn2)c1	?	?	-7%	-98*	2%	?
COC(=O)N1CC=CC1(C)C(=O)O (stereo not given)	nt	nt	nt	nt	-8%	nt
CC(=O)Nc1ccc(NC(=O)COC(=O)c2ccc(S(=O)(=O)N(C)c3ccccc3)cc2)cc1	nt	13%	-8%	-100*	nt	nt
Cc1ccccc1C(=O)NCC(=O)OC(C)C(=O)NC(C)CCc1ccccc1 (stereo not given)	nt	12%	-15%	-1	nt	nt
O=C(CCl)Nc1cc(SCC(O)CO)cc([N+](=O)[O-])c1 (stereo not given)	4µM*	1.6µM*	14µM*	-99*	-14%	2.8µM*
O=C1c2ccccc2C(=O)N1CCCn1c2ccc(Cl)cc2c2nc3ccccc3nc21	nt	29%	-2%	-25	nt	nt
O=c1c(-c2ccccc2)n[nH]c2ccccc12	-3%	-26%	-7%	82	1%	nt
COC(=O)C1=C(C)N(Cc2cccc(C(F)(F)F)c2)C(=NCc2ccc3c(c2)OCO3)NC1c1cccc(F)c1 (stereo not given)	nt	nt	nt	-24	nt	nt
COc1ccc(CN2CCOc3ccc(CN4CCC(Oc5cccnc5)CC4)cc3C2)cc1	-25%	nt	-24%	nt	nt	-12%
O=C(/C=C/c1ccccc1)NC(NC(=S)Nc1ccc(Cl)cc1Cl)C(Cl)(Cl)Cl (stereo not given)	?	10µM*	-25%	nt	-7%	-7%
CC(C)c1ccc(OCc2ccc(C(=O)N3CCN(c4ccccn4)CC3)cc2)cc1	-29%	5µM*	?	-25	4%	nt
